# Experimental data taken from PubChem BioAssay AID1159580 (chemical genetic matrix, 2015).
# “And” between values parts separate entries of the source, which are not always exact repeats. Equal values may be shown once. Screen size: about 5,500 compounds; about 2,000 (36%) were called active. About 18% were inconclusive and are not listed. The list shows a part of the results. Unmarked numbers belong to inactive results. No stated cut-off is given here; in the data, active means normalized growth mostly below about 0.91 (no sharp cut-off); inconclusive means no clear call, values can overlap the other calls; inactive means mostly above about 0.92.
# Assay: chemical genetic growth profiling, strain panel (AID 1159580);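 further: tested at 20 µM; growth read once vehicle control cultures reached saturation at 30 °C; 1 = growth at the plate median or of vehicle wells; lower values mean less growth of the strain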
# Conditions: S. cerevisiae deletion strains, growth OD
structure (smiles),measurement,setting,value
CC1=CC2C(C(C)C)CCC(C)(O)C2CC1 (configuration not stated),normalized growth,"locus YAL013W, strain DEP1, hits give low values",1
same,normalized growth,"locus YAL021C, strain ccr4, hits give low values",0.981
same,normalized growth,"locus YAL026C, strain drs2, hits give low values",1.01
same,normalized growth,"locus YAL030W, strain snc1, hits give low values",0.989
same,normalized growth,"locus YBL061C, strain skt5, hits give low values",0.991
same,normalized growth,"locus YBR009C, strain hhf1, hits give low values",0.97
same,normalized growth,"locus YBR021W, strain FUR4, hits give low values",0.999
same,normalized growth,"locus YBR023C, strain chs3, hits give low values",0.945
same,normalized growth,"locus YBR171W, strain sec66, hits give low values",0.974
same,normalized growth,"locus YBR229C, strain ROT2, hits give low values",0.949
same,normalized growth,"locus YBR231C, strain swc5, hits give low values",1.02
same,normalized growth,"locus YBR279W, strain paf1, hits give low values",0.988
same,normalized growth,"locus YCL011C, strain gbp2, hits give low values",0.998
same,normalized growth,"locus YCL016C, strain dcc1, hits give low values",0.972
same,normalized growth,"locus YCL029C, strain bik1, hits give low values",0.953
same,normalized growth,"locus YCL061C, strain MRC1, hits give low values",1.01
same,normalized growth,"locus YCL069W, strain vba3, hits give low values",0.981
same,normalized growth,"locus YCR088W, strain abp1, hits give low values",0.996
same,normalized growth,"locus YDL005C, strain med2, hits give low values",0.998
same,normalized growth,"locus YDL035C, strain GPR1, hits give low values",0.963
same,normalized growth,"locus YDL040C, strain nat1, hits give low values",0.987
same,normalized growth,"locus YDL074C, strain BRE1, hits give low values",0.97
same,normalized growth,"locus YDL101C, strain DUN1, hits give low values",0.977
same,normalized growth,"locus YDL134C, strain PPH21, hits give low values",1.01
same,normalized growth,"locus YDL185W, strain tfp1, hits give low values",0.972
same,normalized growth,"locus YDL192W, strain arf1, hits give low values",0.934
same,normalized growth,"locus YDR001C, strain nth1, hits give low values",0.992
same,normalized growth,"locus YDR069C, strain doa4, hits give low values",1.01
same,normalized growth,"locus YDR101C, strain arx1, hits give low values",0.969
same,normalized growth,"locus YDR137W, strain rgp1, hits give low values",0.771 (active)
same,normalized growth,"locus YDR159W, strain sac3, hits give low values",0.915
same,normalized growth,"locus YDR162C, strain NBP2, hits give low values",0.956
same,normalized growth,"locus YDR195W, strain ref2",1.03
same,normalized growth,"locus YDR297W, strain sur2, hits give low values",0.979
same,normalized growth,"locus YDR318W, strain mcm21, hits give low values",0.959
same,normalized growth,"locus YDR334W, strain swr1, hits give low values",1.03
same,normalized growth,"locus YDR335W, strain msn5, hits give low values",0.977
same,normalized growth,"locus YDR388W, hits give low values",0.985
same,normalized growth,"locus YDR392W, strain spt3, hits give low values",0.59 (active)
same,normalized growth,"locus YDR502C, strain sam2, hits give low values",1.02
same,normalized growth,"locus YEL003W, strain gim4, hits give low values",1
same,normalized growth,"locus YEL037C, strain rad23, hits give low values",0.997
same,normalized growth,"locus YEL061C, strain CIN8 (second series), hits give low values",1
same,normalized growth,"locus YEL061C, strain CIN8, hits give low values",0.974
same,normalized growth,"locus YER015W, strain faa2, hits give low values",0.991
same,normalized growth,"locus YER016W, strain bim1, hits give low values",0.998
same,normalized growth,"locus YER110C, hits give low values",0.966
same,normalized growth,"locus YER111C, strain swi4, hits give low values",0.995
same,normalized growth,"locus YER155C, strain BEM2 (second series), hits give low values",0.875
same,normalized growth,"locus YER155C, strain BEM2, hits give low values",0.992
same,normalized growth,"locus YER167W, strain BCK2, hits give low values",0.977
same,normalized growth,"locus YFR010W, strain ubp6, hits give low values",1.1
same,normalized growth,"locus YGL078C, strain dbp3, hits give low values",1.02
same,normalized growth,"locus YGL086W, strain mad1, hits give low values",0.978
same,normalized growth,"locus YGL167C, strain pmr1, hits give low values",0.98
same,normalized growth,"locus YGL173C, strain kem1, hits give low values",0.994
same,normalized growth,"locus YGL227W, strain vid30, hits give low values",0.991
same,normalized growth,"locus YGL240W, strain doc1, hits give low values",0.959
same,normalized growth,"locus YGL248W, strain PDE1, hits give low values",1.02
same,normalized growth,"locus YGL253W, strain hxk2, hits give low values",0.998
same,normalized growth,"locus YGR078C, strain PAC10, hits give low values",0.981
same,normalized growth,"locus YGR135W, strain pre9, hits give low values",1.08
same,normalized growth,"locus YGR229C, strain SMI1, hits give low values",0.969
same,normalized growth,"locus YGR252W, strain gcn5, hits give low values",1.06
same,normalized growth,"locus YHR013C, strain ard1, hits give low values",1.08
same,normalized growth,"locus YHR027C, strain rpn1, hits give low values",1.01
same,normalized growth,"locus YHR030C, strain SLT2, hits give low values",1 and 0.93
same,normalized growth,"locus YHR079C, strain IRE1 (second series), hits give low values",0.987
same,normalized growth,"locus YHR079C, strain IRE1, hits give low values",0.918
same,normalized growth,"locus YHR094C, strain hxt1, hits give low values",0.983
same,normalized growth,"locus YHR129C, strain ARP1, hits give low values",0.993
same,normalized growth,"locus YHR142W, strain chs7, hits give low values",0.916
same,normalized growth,"locus YHR200W, strain rpn10, hits give low values",1
same,normalized growth,"locus YIL066C, strain RNR3, hits give low values",0.968
same,normalized growth,"locus YIL073C, strain SPO22, hits give low values",1.04
same,normalized growth,"locus YIL125W, strain kgd1, hits give low values",0.961
same,normalized growth,"locus YIR030C, strain dcg1, hits give low values",0.981
same,normalized growth,"locus YJL092W, strain hpr5, hits give low values",0.996
same,normalized growth,"locus YJL095W, strain BCK1 (second series), hits give low values",0.995
same,normalized growth,"locus YJL095W, strain BCK1, hits give low values",1.05 and 0.947
same,normalized growth,"locus YJL115W, strain asf1, hits give low values",1
same,normalized growth,"locus YJL129C, strain trk1, hits give low values",1.01
same,normalized growth,"locus YJL134W, strain LCB3, hits give low values",0.979
same,normalized growth,"locus YJL154C, strain vps35, hits give low values",0.998
same,normalized growth,"locus YJL164C, strain tpk1, hits give low values",0.942
same,normalized growth,"locus YJL166W, strain qcr8, hits give low values",0.979
same,normalized growth,"locus YJL168C, strain set2, hits give low values",0.992
